The source of these data is PubChem BioAssay (Tox21).

Several values for one entry are separate records, joined by “and”; a condition that tells them apart may be missing. Equal values may be shown once. Records with an inconclusive call do not appear. Where a call stands in place of a potency, no number is given. A structure can be active in one record and inactive in another. Activity calls are given as the source filed them. Calls come from the whole dose curve; as a rule, active = well fitted cell-killing curve with a large enough effect in the repeat runs; inconclusive = weak or mixed curves, or effect the other way; inactive = flat fitted curve, though single readings scatter.
Potency is the fitted concentration of half-maximal effect.

A short description of the assay: qHTS assay to identify small molecule agonists of the sonic hedgehog signaling (Shh) pathway - cell viability counter screen (AID 1259366). Note: nearly all actives have a fitted effect of over 50% in size. The following applies: NIH/3T3 Gli1-Luc viability, CellTiter-Fluor, 24 h; series mostly up to 92.4 µM; viability change, negative = cytotoxic: at the top concentration. An excerpt:
National Center for Advancing Translational Sciences [NCATS]
NIH Chemical Genomics Center [NCGC]
U.S. Environmental Protection Agency [EPA]
National Institutes of Environmental Health Sciences [NIEHS]
National Toxicology Program [NTP]
U.S. Food and Drug Administration [FDA]
The sonic hedgehog (Shh) pathway is essential for normal embryonic development. Dysregulation of the Shh pathway can cause severe developmental defects in organs. Therefore chemicals that interfere with the pathway are potential developmental toxicants. A cell line designated 3T3Gli1-Luc (DMB/OARSA/CFSAN/FDA, Laurel, MD), a NIH/3T3 derived clone containing stably integrated Gli1-Luc reporter is used to detect chemical interference of the Shh pathway, by changes in the expression of the firefly Luc gene under the control of the Gli1 transcriptional response element. This cell line was used to screen Tox21 libraries for identifying and prioritizing the potential developmental toxicants that interfere Shh pathway. The cytotoxicity of the compounds was tested in parallel by measuring the cell viability using CellTiter-Fluor assay system (Promega, Madison, WI) in the same wells.
Tox21 Assay Protocol Summary:
3T3 Gli1-Luc cells were dispensed at 2,000 per well in 5uL of culture medium into white solid bottom 1536-well plates (Greiner Bio-One, Monroe, NC) using a Multidrop Combi (Thermo Scientific, Waltham, MA) dispenser. The assay plates were incubated at 37 C and 5% CO2 for 4hr, and then 23nL of compounds dissolved in DMSO and positive control were transferred using a Pintool station (Wako, San Diego, CA). The assay plates were incubated at 37C and 5% CO2 for 24hr. For viability read, after 23hr of compound treatment, 1uL of CellTiter-Fluor reagent (Promega Corporation, Madison, WI) was added to each well of the assay plates using Flying Reagent Dispenser (FRD, Aurora Discovery, San Diego, CA) and incubated the assay plates at 37C for 1hr. The fluorescence signal was quantified using a ViewLux plate reader (Perkin Elmer, Shelton, CT).
For the molecule `CC(C)=CC1C(C(=O)OCN2C(=O)C3=C(CCCC3)C2=O)C1(C)C` (stereo not given), the Potency result was “inactive”. For `ClCc1ccccn1`, the Potency result is “inactive”. As for `CC(C)(c1ccc(OCC2CO2)cc1)c1ccc(OCC2CO2)cc1` (stereo not given), the “viability change, negative = cytotoxic” value was 1.02% (inactive). For `Cc1cc(Cl)ccc1N=CN(C)C`, the Potency result was “inactive”. For `CCOP(=S)(OCC)SCSC(C)(C)C`, the “viability change, negative = cytotoxic” value was 2.25% (inactive). Take `CCOC(=O)c1ccccc1N`: the Potency result is “inactive”.

For the molecule `CC1=C(C(=O)Nc2ccccc2)SCCO1`, the Potency entry was “inactive”.

`O=C1C(Cl)=C(Cl)C(=O)c2ccccc21`: the Potency is 4.34 µM (active). In the case of `Oc1ccc(Cl)cc1Cl`, the Potency result is “inactive”. Take `CC1CC(=O)O1` (stereo not given): the Potency entry was “inactive”. Turning to `CC(C)COC(=O)c1ccccc1C(=O)OCC(C)C`, the Potency result was “inactive”. Consider `CCOP(=O)(O)OCC` (tested in a mixture with another compound), for which the Potency result is “inactive and 48.2 µM (active)”. As for `COC(=O)Nc1nc2ccccc2[nH]1`, the Potency result is “inactive”. As for `C[C@]12CCC(=O)C=C1CC[C@@H]1[C@@H]2CC[C@@]2(C)[C@H]1CC[C@]2(C)O`, the “viability change, negative = cytotoxic” value is 19% [at 42.5 µM] (inactive). Regarding `Clc1cccc(Cl)c1`, the Potency result is “inactive”. On the same count and under the same terms, the entry for `[CH3][Sn]([Cl])([Cl])[Cl]` is “inactive”; for `CC(C)(c1ccccc1)c1ccc(O)c(C(C)(C)c2ccccc2)c1` it is 60.6 µM (active) and 54.5 µM (active).

Regarding `Nc1ccc([N+](=O)[O-])cc1N`, the Potency is 30.6 µM (active) and 24.3 µM (active).

Take `CC(C)(O)C(=O)Nc1ccc([N+](=O)[O-])c(C(F)(F)F)c1`: the Potency result was “inactive”. Take `CNC(=O)CSP(=S)(OC)OC`: the “viability change, negative = cytotoxic” value was 1.68% (inactive). As for `O=C1CCCO1`, the Potency entry was “inactive”.

In the case of `O=[N+]([O-])/N=C1\NCCN1Cc1ccc(Cl)nc1`, the Potency result was “inactive”. Turning to `CCOS(=O)(=O)OCC`, the Potency entry was “inactive”. The same measure, in the same setting: the entry for `N#CC(c1ccccc1)c1ccccc1` is “inactive”; for `CNC(=O)Oc1cccc2c1OC(C)(C)C2` it is “inactive”; for `c1ccc2c(c1)Nc1ccccc1S2` it is “inactive”.

As to `CC1(C)C(C(=O)OC(C#N)c2cccc(Oc3ccccc3)c2)C1(C)C` (stereo not given), the Potency result was “inactive”. Turning to `Clc1cccc(C(Cl)(Cl)Cl)n1`, the Potency result was “inactive”. As to `CCN(CC)C(=O)C(C)Oc1cccc2ccccc12` (stereo not given), the Potency result was “inactive”. For `N#Cc1cccnc1`, the Potency result was “inactive”. The same measure, in the same setting: as for `O=C1Nc2ccc(Cl)cc2C(c2ccccc2)=NC1O` (stereo not given), the entry is “inactive”; as for `O=S(=O)(O)C(F)(F)C(F)(F)C(F)(F)C(F)(F)C(F)(F)C(F)(F)C(F)(F)C(F)(F)F`, “inactive”; as for `CCCCC(C#N)(Cn1cncn1)c1ccc(Cl)cc1` (stereo not given), “inactive”. Regarding `CC(C)=CC1C(C(=O)OCc2cccc(Oc3ccccc3)c2)C1(C)C` (stereo not given), the Potency entry was “inactive”. For the molecule `CCNCC`, the Potency entry was “inactive”.

As for `CCCCCCCCCCCCCl`, the Potency entry is “inactive”. On to `CSc1nc(NC(C)C)nc(NC(C)C)n1`, for which the Potency result is “inactive”. Turning to `CCCCCCCC[N+](C)(CCCCCCCC)CCCCCCCC`, the Potency is 48.5 µM (active) and 9.7 µM (active) and 19.3 µM (active). As to `CCOP(=S)(OCC)OP(=S)(OCC)OCC`, the Potency entry was “inactive”. On to `ClCC(Cl)CCl`, for which the Potency entry is “inactive”.
